# In the library only some 19% were active in any assay of this set; here they are far more common.
# ELG1 DNA repair: ELG1-dependent DNA repair inhibition; Potency, µM (top dose mostly 46.1 µM), for inactives: at the top dose activity change, negative = inhibition, usual class: inhibitors; HEK293T ELG1-luciferase reporter, luminescence, 16 h; DNA damage induced by 5-fluorouridine; hit rate 2.3% among 330,000; further: potency means the concentration at half of the fitted maximal effect; nearly all actives have a fitted effect of over 55% in size
#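 Cells (2,000 per well) received 5-fluorouridine plus test compound or DMSO and were incubated 16 hr at 37 °C, 5% CO2. Luciferase activity was read by luminescence 30 min after ONE-Glo addition; signal suppression marked inhibition of damage-induced ELG1 function.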
# DT40 TDP1 no CPT: qHTS for Inhibitors of human tyrosyl-DNA phosphodiesterase 1 (TDP1): qHTS in cells in absence of CPT | DT40 Tdp1-/- hTDP1 cells, no CPT, ATP luminescence, 48 h | Potency, µM (top dose mostly 46.2 µM), for the others: at the top dose activity change, negative = growth inhibition, usual class: inhibitors | hit rate 15% among 420,000 | AID 686978, 2013; further: potency means the concentration at half of the fitted maximal effect; nearly all actives have a fitted effect of over 55% in size
#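 Seeded 400 DT40-hTDP1 cells/well (vehicle DMSO, no 20 nM CPT); pinned compounds; ≥48 hr at 37 °C; CellTiter-Glo luminescence as viability measure.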
# HT1080-NT tox: kills 2HG-producing HT-1080-NT fibrosarcoma cells | HT-1080-NT fibrosarcoma viability, CellTiter-Glo ATP luminescence, 48 h | Potency, µM (doses to about 46.1 µM), for the others: top-dose activity, negative = less viability, hits mostly cytotoxic | hit rate 1.6% among 360,000 | AID 686970;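 further: NT is the 2HG producing partner of a matched IDH1 knockdown line; potency means the concentration at half of the fitted maximal effect; 0% = DMSO-treated cells and -100% = media-only wells without cells; nearly all actives have a fitted effect of over 55% in size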
#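 Fibrosarcoma NT cells, 750 per well in 5% FBS RPMI, were exposed to compound for 48 hours. Viability: CellTiter-Glo luminescence.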
# HT1080 IDH1KD tx: HT-1080 IDH1 knockdown cell toxicity (counter line); hit rate 2% among 360,000; HT-1080 IDH1 knockdown viability, ATP luminescence, 48 h; AID 686971; Potency, µM (top dose mostly 46.1 µM), for inactives: top-dose activity, negative = toxicity, hits mostly cytotoxic;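 further: potency means the concentration at half of the fitted maximal effect; 0% = DMSO wells and -100% = cell-free medium wells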
#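 HT-1080-IDH1KD cells (IDH1 knocked down), 750/well in RPMI with 5% FBS, treated with compound 48 h at 37 degrees C. Viability by CellTiter-Glo luminescence, normalised to DMSO and no-cell wells; concentration-response curves classed.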
# TDP1 cell CPT: DT40-hTDP1 cell growth loss with CPT; hit rate 12% among 420,000; Potency, µM (highest dose often 46.2 µM), for the others: top-dose activity change, negative = growth inhibition, actives largely listed as inhibitors; chicken DT40 Tdp1-/-;hTDP1 cells + 20 nM CPT, ATP luminescence, 48 h; further: potency means the concentration at half of the fitted maximal effect; nearly all actives have a fitted effect of over 55% in size
#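 Cell growth measured by CellTiter-Glo luminescence after a minimum 48 h, 37 C compound exposure with 20 nM CPT in Tdp1-knockout DT40 cells stably expressing hTDP1, seeded 400/well; qHTS titration format.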
# IL1B secr inh: inhibitors of inflammasome signaling (IL-1 beta secretion). activity change, % at 57.5 µM. THP-1 LPS/ATP IL-1B secretion, AlphaLISA, 16 h; hits give low values. AID 743279. hit rate 4.7% among 360,000; in the data active means activity change below about -50%; inconclusive means mostly about -30% to -49%
#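 THP-1 cells pretreated 1 hr with compounds (up to 57.5 uM final), then stimulated with LPS (250 ng/mL final) plus ATP (1.25 mM final); secreted IL-1B measured by AlphaLISA after 16 hr, decreased signal indicating inhibition.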
# Starred values were filed as active, the others as inactive; i = inactive; ? = inconclusive; nt = not tested or not shown; [ ] = another dose, or the depositor's remark. Unless noted, the call rests on the fitted dose curve; in most records, active means well fitted curve in the direction sought with a large enough effect; inconclusive means small, poorly fitted or top-dose-only effect, or another doubt; inactive means no such curve, though single readings can be large; an effect the other way counts as inactive or inconclusive. Unless noted, on the % scale 0 is the no-effect control and ±100 the full control effect.
SMILES,ELG1 DNA repair,DT40 TDP1 no CPT,HT1080-NT tox,HT1080 IDH1KD tx,TDP1 cell CPT,IL1B secr inh
Cc1ccc(/C=N/NC(=O)C2COc3ccccc3O2)s1 (stereo unspecified),15.9%,1.64µM*,?,1.84µM*,1.16µM*,-11.8
Cc1ccc(S(=O)(=O)N2CCN(c3ncnc4sccc34)CC2)cc1C,?,5.8µM*,?,?,5.8µM*,-17.6
Oc1ccc(Br)cc1Cn1nnc2ccccc21,4.3%,?,-0.6%,-11.3%,-58.0%,13.9
O=C(CCNC(=O)C1CCN(S(=O)(=O)c2ccccc2)CC1)NCc1ccc(Cl)cc1Cl,-5.6%,?,-21.2%,-8.3%,20.6µM*,-21.9
COc1ccc(N=Cc2cc3c(cc2O)OC(N)=C(C#N)C3c2ccccc2)cc1 (stereo unspecified),?,20.6µM*,?,?,?,-8.7
COc1ccc(CCn2c(=O)c3cccnc3n(CC(=O)Nc3ccc(C)c(F)c3)c2=O)cc1OC,nt,20.6µM*,nt,nt,4.11µM*,nt
NC(=S)NN=CCn1cc([N+](=O)[O-])c(=O)[nH]c1=O,nt,-22.6%,-13.3%,-9.2%,-3.3%,17.7
COc1ccc(-c2nn(-c3ccccc3)cc2C(=O)N(C)CC(=O)Nc2cccc(F)c2)cc1,?,?,-28.4%,?,?,-24.7
Cc1ccc(-n2ncc(C(=O)N3CCN(c4cccc(C)c4C)CC3)c2C2CCNCC2)c(C)c1,nt,16.4µM*,nt,nt,8.2µM*,nt
CC(C)c1ncc(CO)n1Cc1c(Cl)cccc1Cl,nt,?,5.9%,3.8%,?,2.6
Cc1ccc(F)cc1NC(=O)C1CCCN(c2ncccn2)C1 (stereo unspecified),14.6%,-0.5%,7.1%,-5.0%,-10.2%,-11.5
COc1ccc(C2=NN(CCC(=O)NCCc3ccccc3)C(=O)CC2)cc1,nt,-12.0%,nt,nt,-23.7%,nt
CCN1C(=O)/C(=C/c2ccc(C)s2)SC1=Nc1ccc(OC)cc1,-18.0%,9.2µM*,-13.4%,?,9.2µM*,-14.9
Cc1nn(Cc2noc(C(=O)NCc3ccccn3)n2)c(C)c1Br,15.8%,9.0%,-22.4%,-10.7%,3.2%,13.7
COc1cccc2cc(-c3nnc(Nc4ccccc4C)s3)c(=O)oc12,nt,8.2µM*,nt,nt,?,nt
O=C(NCc1ccco1)c1ccc2c(c1)N(Cc1ccc(Cl)cc1)C(=O)c1ccccc1S2=O (stereo unspecified),nt,18.4µM*,nt,nt,?,nt
Cc1ccc(S(=O)(=O)NCC2CCC(C(=O)NCCc3ccccc3)CC2)cc1 (stereo unspecified),nt,-15.7%,nt,nt,-11.3%,nt
Cc1cccc(NC(=O)c2ccc(Cl)c(S(=O)(=O)N3CCc4ccccc43)c2)n1,?,?,-20.4%,?,23.1µM*,-12.6
COC(=O)c1[nH]c2cccc(OC)c2c1NC(=O)CCN1CCC(C)CC1,-8.0%,?,-3.3%,-9.3%,?,-8.2
C#CCn1cc(C=C2C(=O)c3ccccc3C2=O)c2ccccc21,?,20.6µM*,-5.5%,2.8%,23.1µM*,7.2
O=C(/C=C/c1cccs1)c1ccc(N2CCOCC2)cc1,?,?,1.0%,2.3%,?,-69.4*
Cc1cc(C)c(S(=O)(=O)c2ccccc2C)c(SCC(C)C)n1,0.9%,23.1µM*,-3.1%,-5.1%,?,10.2
O=C(Cc1cccs1)NNC(=S)NCc1ccc(Cl)cc1,7.1%,-20.6%,-16.9%,-8.1%,-6.6%,20.1
COc1ccc2c(c1)c(=O)oc1cc(OCC(=O)N3CCCC(C)C3)ccc12 (stereo unspecified),?,13µM*,-19.4%,0.1%[9.24 µM],?,-0.9
CCOc1ccc(NC(=O)CN(C)C(=O)COc2cccc3c2OC(C)(C)C3)cc1OCC,-6.0%,-4.3%,0.7%,-1.0%,-17.9%,1.9
SMILES,ELG1 DNA repair,DT40 TDP1 no CPT,HT1080-NT tox,HT1080 IDH1KD tx,TDP1 cell CPT,IL1B secr inh
CCCCCCCN1C/C=C\C(c2ccc(OC)cc2)N(Cc2ccc(F)cc2)C(=O)[C@H]1Cc1ccccc1 (stereo partly specified),5.0%,18.4µM*,-3.6%,-1.4%,?,3.8
Cc1ccc(C)c(N2CCN(C(=O)c3ccc(Cn4c(=O)[nH]c5ccccc5c4=O)cc3)CC2)c1,?,?,?,?,?,-15.9
Cc1c(Cl)cccc1NC(=O)NN1CCN(C)CC1,-5.1%,2.2%,-0.6%,-6.6%,?,-0.4
CCOc1ccc(NC(=O)c2sc(-n3nc(C)c(Cc4ccc(Cl)cc4)c3C)nc2C)cc1,nt,-21.4%,nt,nt,5.3%,nt
O=C(CSc1nnc(-c2cc3ccccc3cc2O)n1Cc1ccco1)c1ccc(F)cc1,?,16.4µM*,-27.2%,?,13µM*,-14.3
CCc1ccc[n+](-c2[nH]c(=O)sc2/C=N/N=C(\[O-])c2cccnc2)c1,12.6%,11.4%,11.6%,0.2%,-2.3%,0.0
O=C(c1ccc2ncsc2c1)N1CCN(c2cccc(C(F)(F)F)c2)CC1,-8.1%,1.46µM*,8.2µM*,8.2µM*,2.91µM*,17.5
CCCOC(=O)c1cccc(Nc2nc(CCC)cc(=O)[nH]2)c1,nt,14.6µM*,nt,nt,16.4µM*,nt
CC1c2cc3c(cc2CCN1CC(=O)Nc1ccc(S(=O)(=O)N2CCCC2)cc1)OCCCO3 (stereo unspecified),?,-24.9%,-5.4%,-11.1%,?,-28.2
COC(=O)/C(=C1/OC(=O)C(c2ccccc2)=C1O)c1ccccc1,nt,-9.7%[9.04 µM],nt,nt,5.6%[9.04 µM],nt
COCc1c(C(=O)N2CCN(CCOc3ccccc3)CC2)oc2ccccc12,-18.0%,?,-1.4%[9.24 µM],8.5%,?,-5.4
O=C(N=Nc1c(O)[nH]c2ccccc12)c1ccc(CN2CCOCC2)cc1,11.1%,?,1.0%,2.7%,-27.4%,-20.6
CC(=O)Nc1ccc(NS(=O)(=O)c2cc(-c3n[nH]c(=O)c4ccccc34)ccc2C)cc1,-8.6%,-8.9%,-19.0%,-9.3%,0.4%,-9.4
Cc1ccc(NC(=O)N2CCCC2C(=O)NCC2CCCCC2)cc1 (stereo unspecified),8.7%,?,-1.3%,12.7%,-1.1%,-5.3
C[C@H](CO)N1C[C@H](C)[C@@H](CN(C)S(=O)(=O)c2ccc3c(c2)OCCCO3)OCc2cn(nn2)CCCC1=O,nt,-11.5%,-6.0%,0.6%,-15.7%,-28.7
CCCCOCCCNC(=O)C[C@@H]1C[C@@]2(C(=O)OCC)CCC=C2N(Cc2ccc(Cl)cc2Cl)C1=O,nt,14.6µM*,?,?,20.6µM*,-89.4*
CC1CCCN(C(=S)Nc2ccc(S(=O)(=O)N3CCCCC3)cc2)C1 (stereo unspecified),?,?,-2.4%,-3.2%,?,35.2

# Screening data as filed in PubChem BioAssay.
